Screens (PubChem)
A selection: hits, their analogues and other compounds. The true share with any hit is near 4.1%.
MITF TRPM1 inh: inhibitors of MITF-dependent TRPM1 promoter reporter, primary screen, cell-based, SK-MEL-5, single point, luciferase | SK-MEL-5 TRPM1 promoter luciferase, 24 h | inhibition, % at 12.5 µM | 0.83% of 330,000 active | AID 488899, 2010;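 active = mean inhibition across replicates of 60% or more, whatever share of single replicates reaches that level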
Shn3 3UTR inh: reduction of Shn3 3'UTR firefly luciferase signal, primary screen, Schnurri-3 inhibitor project, cell-based, Clone20 osteoblasts, set 2. Clone20 osteoblast Shn3 3'UTR firefly luciferase, 24 h. 0.52% of 360,000 active. AID 588674, 2011. inhibition, % at 12.5 µM;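 active = mean inhibition of at least 75% with every replicate also reaching 75%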
Peg3 prom inh: Peg3 promoter-driven luciferase inhibitors, primary screen, cell-based, HeLa, luciferase luminescence; 1.7% of 360,000 active; inhibition, % at 20 µM; AID 588405, 2011; HeLa PEG-Prom luciferase reporter, overnight;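 active = inhibition of at least 50% at 20 µM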
TROY NFkB inh: inhibitors of TROY-driven NF-kB signaling, primary screen, Q293 LMP1-TROYcd cells, NF-kB luciferase, uHTS; 0.98% of 360,000 active; AID 1347056, 2019; inhibition, % at 10 µM; Q293 LMP1-TROYcd NF-kB luciferase reporter, 4 h;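 active = compounds whose plate-normalised and pattern-corrected inhibition of the luciferase reporter signal at the single screening dose is 50% or more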
EBV LMP1 NFkB: EBV LMP1-driven NF-kappaB luciferase reporter inhibitors, primary screen, cell-based, luminescence, single point. AID 504558, 2011. LMP1-induced NF-kappaB luciferase reporter cells. 0.69% of 350,000 active. inhibition, % at 12.5 µM; in the data active = inhibition above about 41%
TWEAK-Fn14 inh: inhibitors of TWEAK-Fn14 signaling, primary screen, luciferase reporter cells, uHTS; TWEAK-stimulated Fn14 reporter cells, luciferase luminescence, 8 h; inhibition, % at 10 µM; 2% of 360,000 active; AID 1159606, 2016; in the data active = inhibition above about 50%
Hits are given with their value; – = inactive; · = no result given.

SMILES	MITF TRPM1 inh	Shn3 3UTR inh	Peg3 prom inh	TROY NFkB inh	EBV LMP1 NFkB	TWEAK-Fn14 inh
COc1ccc(NC(=O)C(Cl)=C(Cl)Cl)cn1	–	–	–	–	–	–
O=C(CSc1n[nH]c(=O)n1C1CC1)Nc1cc(Cl)ccc1Oc1ccccc1	–	–	50	–	–	–
COCCN(C(=O)c1cc(S(=O)(=O)N2CCCCC2)ccc1Cl)c1c(N)n(CC(C)C)c(=O)[nH]c1=O	–	–	–	–	–	–
COc1ccc(S(=O)(=O)N(C)C[C@H]2OCCCC[C@H](C)Oc3ccc(N(C)C)cc3C(=O)N([C@H](C)CO)C[C@@H]2C)cc1	·	–	–	–	–	–
O=S1(=O)CC=C(CSC(=S)NC2CCS(=O)(=O)C2)C1 (centres undefined)	–	–	56.9	–	–	–
COc1ccc(C(=O)c2ccc([N+](=O)[O-])cc2)cc1S(=O)(=O)N1CCC(C(=O)O)CC1	–	–	–	–	–	–
Cc1ccc(OCC(=O)Nc2nnc(S(=O)(=O)N3CCC(C)CC3)s2)cc1	–	–	–	–	–	–
Cc1cc(Cl)c(S(=O)(=O)N2CCN(c3ccccn3)CC2)cc1OCC(=O)NC1CCCCC1	–	–	–	53.2	–	62.7
COC(=O)/C=C/C(=O)Nc1cccc(C(F)(F)F)c1	–	–	–	–	43	51
CCSc1ccc(-c2ccc(C)cc2)nn1	–	–	–	–	–	–
O=C(NC(c1ccc(-c2ccccc2)cc1)c1cnccn1)C1CCN(Cc2ccc(Oc3ccccc3)cc2)CC1 (centres undefined)	·	–	56	–	·	–
CC(=O)Nc1ccc(/C=C/c2nc3ccccc3o2)cc1	–	–	–	–	–	–
CCN(Cc1ccccc1)S(=O)(=O)c1ccc(C(=O)N(CCCN(C)C)c2nc3cc(OC)ccc3s2)cc1	63	–	–	–	–	–
OC(CNCCC1C=Nc2ccccc21)Cn1c2ccc(Cl)cc2c2cc(Cl)ccc21 (centres undefined)	91	93	102	–	–	74
CSc1cccc(NS(=O)(=O)c2ccc3c(c2)CCN3C(C)=O)c1	–	89	–	–	–	–
CC(C)(C)OC(=O)CN1C(=O)C(Sc2n[nH]c(-c3ccccc3)n2)CCc2ccccc21 (centres undefined)	–	–	–	–	–	–
CCCCN=C1NN=C(c2cc3ccccc3o2)CS1	–	–	–	–	–	–
CC(NC(=O)CCSc1nc(-c2ccc3c(c2)OCO3)cc(C(F)(F)F)n1)c1ccccc1 (centres undefined)	–	–	–	–	–	–
Cc1cc(C)c2cc3c(N)c(C(=O)Nc4c(C)[nH]c(=O)[nH]c4=O)sc3nc2c1	–	–	–	–	–	66
COc1ccccc1CNc1nc(NCc2ccc(C)cc2C)c2sccc2n1	·	–	–	–	·	–
Nc1cc2[nH]c(=O)c3ccccc3c2cc1Br	–	–	–	–	–	–
COc1ccc(/C=N/Nc2ccccn2)c(OC)c1OC	–	–	–	–	–	–
COc1ccc(CN(C)C[C@@H]2OCCCC[C@H](C)Oc3ccc(NC(=O)Nc4ccc(F)cc4)cc3C(=O)N([C@H](C)CO)C[C@H]2C)cc1	·	–	74	–	–	–
O=c1[nH]c(CSc2cccc[n+]2[O-])nc2ccccc12	–	–	–	–	–	–
CCCCN1C(=O)C2(OCCCO2)c2cccc(C)c21	–	–	–	–	–	100
SMILES	MITF TRPM1 inh	Shn3 3UTR inh	Peg3 prom inh	TROY NFkB inh	EBV LMP1 NFkB	TWEAK-Fn14 inh
COc1ccc(N2CCN(C(=O)Cn3ncc4c([nH]c5ccccc54)c3=O)CC2)cc1	–	–	53	–	–	–
CC(C)(C)NC(=O)C(c1ccncc1)N(Cc1cccs1)C(=O)Cn1nnc(-c2cccs2)n1 (centres undefined)	–	–	63	–	–	–
O=C(O)COc1ccc(/C=N/NC(=O)/C(=C/C=C/c2ccccc2)NC(=O)c2ccccc2)cc1	–	–	–	–	–	–
COCCCN=C1NN=C(c2cc(C)n(-c3ccccc3)c2C)CS1	–	–	–	–	–	–
Cc1ccc(-c2ccc(/C=C3\C(=O)ON=C3c3ccccc3)o2)c([N+](=O)[O-])c1	–	91	97	–	–	–
O=C(Nc1ccc(Cl)c(S(=O)(=O)N2CCOCC2)c1)c1cn2ccccc2n1	–	–	–	–	–	–
COc1ccc(NC(=O)CN(C)C(=O)c2ccc(OCc3ccccc3)c(OC)c2)cc1	–	–	–	–	–	–
Cc1ccc(S(=O)(=O)N2C[C@@H]3CCCC[C@@H]3[C@@H](C)[C@H]2c2cn(Cc3ccccc3)c3ccccc23)cc1	–	–	–	–	–	61
CCOC(=O)N1CCC(N2C(=O)c3ccc(C(=O)Nc4ccc(OC)cc4)cc3C2=O)CC1	–	–	–	–	–	–
CCOc1ccc(CNC(=O)CCCC(=O)n2ncc3cc(C)ccc32)cc1	–	–	–	–	–	–
O=C(C1CCCCC1)N1CCN=C1SCc1cccc([N+](=O)[O-])c1	–	–	–	–	–	54
Cc1ccc2c(c1)-c1[nH]c(=S)ncc1CS2	–	–	–	–	–	–
Cc1c(C(=O)Nc2ccncc2)sc2nc(-c3ccccc3)cn12	·	–	–	–	–	68
CN1CN=C(NS(=O)(=O)c2ccc([N+](=O)[O-])cc2)NC1	–	–	–	–	–	55
COc1ccc(/C=C2\CCCCC2=O)cc1	–	–	–	–	–	–
CCOC(=O)NC(=O)c1cn(CCNCCO)c(=O)[nH]c1=O	–	–	–	–	–	–
COc1cccc(N(CC(=O)NC(C)(C)C)C(=O)C2CSC(=O)C2)c1 (centres undefined)	–	–	–	–	–	–
COc1ccc(C(=O)/C=C/C(=O)N(Cc2ccccc2OC)C(C(=O)NC2CCCCC2)c2ccncc2)c(O)c1 (centres undefined)	–	–	–	–	–	–
COc1ccc(NC(=O)c2cc([N+](=O)[O-])ccc2O)cc1	83.7	–	83.4	86.9	74.8	104.0
CCN(CC(=O)Nc1c(F)cccc1F)C(=O)C1CC(=O)N(c2ccccc2OC)C1 (centres undefined)	–	–	–	–	–	–
CC(C)C[C@@H]1CN(CCCC[C@H]2CNC(=O)C(=O)N2CCC2CCCCC2)C(=O)C(=O)N1CCC1CCCCC1	·	·	·	–	·	60.7
O=C(Nc1ccc2nc3n(c(=O)c2c1)CCCC3)c1cc([N+](=O)[O-])ccc1F	81	91	111	80	–	89
CN1N=C2c3ccccc3CCC2C1c1ccc(F)cc1 (centres undefined)	·	–	–	60.0	·	53.5
Cc1cc2ncn(/N=C/c3ccc([N+](=O)[O-])s3)c2cc1C	–	–	73	–	–	–
COc1ccc(Nc2nc(Nc3ccc(OC)cc3)nc(-n3[nH]c(=O)c(C)c3C)n2)cc1	–	81	–	–	–	–
CS(=O)(=O)Nc1cccc(NC(=O)c2cccc3c(-c4cccnc4)coc23)c1	·	–	–	–	·	–
COC1CCCN(Cc2cn(C)nc2-c2ccc(Oc3ccccc3)cc2)C1 (centres undefined)	–	–	–	–	–	–
Cc1occc1C(=O)N/N=C/c1ccc2c(c1)OCO2	–	–	–	–	–	64
CCn1c(SCC#N)nc2cc(S(=O)(=O)N3CCOCC3)ccc21	–	–	–	–	–	–
CC1=NCC(C)c2c1[nH]c1ccccc21 (centres undefined)	–	–	–	75	–	–
